From PubChem
In the library only some 3.8% were active in any assay of this set; here they are far more common.
HSP90 inh – HSP90 inhibitors, primary screen, cell lysate, luminescence | Heat shock protein HSP 90 (rabbit reticulocyte lysate; luciferase refolding) | 290,000 compounds, 0.91% hits | inhibition, % at 5.6 µM | Rabbit reticulocyte lysate, luciferase refolding luminescence, 3 h | AID 1789, 2009;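 active = inhibition above the screen-wide mean plus 3 SD, computed separately per campaign, cut at about 16% in these data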;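 note: 0% = DMSO wells and 100% = 60 µM geldanamycin wells; inhibitors lower the luminescence because luciferase stays unfolded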
Hsp70 activator – Hsp70 transcriptional activators, primary screen, cell-based, HeLa, Hsp70 promoter luciferase, luminescence, 10 µM. AID 1203, 2008. activation, % at 10 µM. 200,000 compounds, 0.04% hits. HeLa Hsp70 promoter luciferase reporter; scaled: vehicle 0, proteasome-inhibitor control 100%;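 active = activation above the mean across all tested compounds plus 3 SD, cutoff set per campaign, cut at about 5.5% in these data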;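 note: 100% = MG132 at 30 µM as the positive control and 0% = DMSO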
NALP1 inh – NALP1 inflammasome inhibitors in reconstituted yeast, colorimetric, S. cerevisiae, triplicate retest | S. cerevisiae NALP1/ASC/caspase-1 growth, X-gal OD620, 72 h | inhibition, % at 10 µM | 280,000 compounds, 0.61% hits; in the data active = inhibition mostly above about 24%, no sharp cut-off; inactive = mostly below about 32%
HSF1 inh – HSF1 inhibitors in luciferase reporter cells, primary screen, cell-based, NIH3T3, luminescence | 300,000 compounds, 0.77% hits | NIH3T3-HGL HSE-luciferase, MG132-induced, luminescence 8 h; hits give low values | activity change, negative = inhibition, % at 7.5 µM (by protocol);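 active = more than half of replicate wells show activity change below -50%, luminescence cut by over half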;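 note: luciferase reports HSF-1 transcriptional activity via heat shock element; 0% = median of DMSO wells and -100% = zero luminescence signal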
HSF-1 act – HSF-1 activators, primary screen, NIH3T3-HGL cells, MG132 stress, luminescence, single point. NIH3T3-HGL HSF-1 luciferase reporter, 8 h; 100% = twice DMSO control signal. activation, % at 9 µM. 300,000 compounds, 1.7% hits. AID 504408, 2011;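 active = mean replicate activation of at least 50% with a set share of replicates each reaching 50%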;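 note: 0% = median of the neutral control wells and 100% = twice that signal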
p-CIP stab down – p/CIP-EGFP fusion destabilizers, primary screen, fluorescence, F442A cells; Q05BA5; 16 h; decrease of EGFP signal, % at 10 µM; 290,000 compounds, 0.01% hits;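 active = EGFP signal decrease of at least 30% at 10 µM or well 3 SD below plate mean, unless failing retest; inactive = the rest, including hits failing retest or dose response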
HSP90 confirm – HSP90 inhibitors, confirmation, cell lysate, luminescence; shares compounds with HSP90 inh; rabbit reticulocyte lysate, luciferase refolding luminescence, 3 h; inhibition, % at 5.9 µM; 2,300 compounds, 64% hits; AID 1846, 2009; in the data active = inhibition above about 18%;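 note: 0% = vehicle wells and 100% = reference inhibitor wells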
FLuc counter – firefly luciferase inhibitors, HSP90 counter-screen, confirmation, artefact control for HSP90 inhibitor project, biochemical, luminescence, triplicate | shares compounds with HSP90 inh | purified native firefly luciferase | inhibition, % at 5.9 µM | 2,300 compounds, 48% hits | AID 1847, 2009;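 active = inhibition above the mean inhibition of all tested sample wells plus 3 SD, cut at about 10% in these data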;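 note: 0% = DMSO with luciferase and 100% = wells lacking luciferase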
Target sequence (P08659 whole entry, looked up): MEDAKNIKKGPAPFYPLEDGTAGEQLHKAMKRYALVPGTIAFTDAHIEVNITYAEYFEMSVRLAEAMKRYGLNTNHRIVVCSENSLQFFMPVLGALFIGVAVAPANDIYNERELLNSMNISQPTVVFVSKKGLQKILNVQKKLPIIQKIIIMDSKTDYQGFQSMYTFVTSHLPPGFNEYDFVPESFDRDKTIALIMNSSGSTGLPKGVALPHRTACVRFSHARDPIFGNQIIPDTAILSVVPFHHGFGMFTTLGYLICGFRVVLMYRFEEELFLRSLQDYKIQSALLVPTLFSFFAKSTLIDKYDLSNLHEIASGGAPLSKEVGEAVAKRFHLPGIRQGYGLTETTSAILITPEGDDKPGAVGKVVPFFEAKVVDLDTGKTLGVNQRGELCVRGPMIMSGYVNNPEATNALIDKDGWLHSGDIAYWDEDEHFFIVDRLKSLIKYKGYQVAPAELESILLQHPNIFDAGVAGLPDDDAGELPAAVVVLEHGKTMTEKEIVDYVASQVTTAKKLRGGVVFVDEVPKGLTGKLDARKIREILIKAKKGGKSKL
Starred values were filed as active, the others as inactive; ? = inconclusive; nt = no result shown.

SMILES	HSP90 inh	Hsp70 activator	NALP1 inh	HSF1 inh	HSF-1 act	p-CIP stab down	HSP90 confirm	FLuc counter
COCCNc1c(-c2ccc(OC)c(OC)c2)nc2ccc(Cl)cn12	20*	0	2	8	19	-21	-7	-7
CCN(c1ccccc1)c1cc2ccccc2c(=O)[nH]1	41*	nt	21	-3	18	7	9	-4
COC(=O)c1cnc(SCC(=O)c2ccccc2)n1C	2	nt	11	23	41	8	nt	nt
Cc1ccc(-c2cn3cccc(C)c3n2)cc1	18*	0	21	38	78*	5	29*	28*
CC1CCN(c2ccc(-c3cccs3)nn2)CC1	81*	nt	8	-67*	-72	0	90*	84*
CN1C=CC(=C2C(=O)c3ccccc3C2=O)C=C1	12	0	1	-3	31	7	nt	nt
CC(C)C[C@H](NC(=O)C1CCN(S(=O)(=O)c2ccccc2)CC1)C(=O)NCc1ccncc1	-2	nt	21	4	-2	-12	nt	nt
CCN(CC)CCCN(C(=O)Cn1nnc(-c2ccc(OC)c(OC)c2)n1)C(C(=O)NC(C)(C)C)c1ccc(F)cc1 (configuration not stated)	-3	0	6	-6	8	-16	nt	nt
O=C(Cc1ccc(F)cc1)N/N=C/c1ccncc1	2	0	24	-5	8	-2	nt	nt
CC1(C)NC(=O)N(CCOc2cccc(Cl)c2Cl)C1=O	18*	0	-3	-6	4	1	-9	-9
CNC1=C(N(C(C)=O)c2ccc(Br)cc2)C(=O)c2ccccc2C1=O	63*	0	42	-33	-40	-22	12	-7
Cc1ccc2nc(NC(=O)c3ccccc3F)sc2c1	8	nt	-7	2	15	3	nt	nt
CC(NC(=O)COC(=O)/C(=C/c1cccs1)c1cccs1)c1ccccc1 (configuration not stated)	3	0	28	-3	6	-4	nt	nt
O=C(COc1ccccc1)Nc1nc2cc3c(cc2s1)OCO3	1	nt	15	1	11	-23	nt	nt
Cc1cc(C(=O)N2CCCC(N3CCN(c4cccc(C(F)(F)F)c4)CC3)C2)c(C)o1 (configuration not stated)	1	nt	15	10	7	-13	nt	nt
Clc1ccc(-n2ncc3c(N4CCCC4)ncnc32)cc1	31*	0	24	1	-12	-4	62*	58*
Cc1cc(/C=C2\SC(=S)NC2=O)c(C)n1-c1cccc(O)c1	4	nt	13	12	37	-17	nt	nt
COc1cccc(CN2CC(C(=O)N(C)Cc3ccnc4ccccc34)CCC2=O)c1 (configuration not stated)	-6	nt	6	-14	-9	9	nt	nt
Cc1ccc(F)c(NC(=S)Nc2cccc3ccccc23)c1	18*	nt	11	-18	-25	0	-6	-9
COc1ccc2oc(C(=O)N3CCc4ccccc43)c(C)c2c1	23*	nt	21	?	-59	-8	59*	46*
Cc1cc(C(=O)CSc2ncccn2)c(C)n1Cc1ccco1	17*	0	17	39	45	-7	46*	37*
Cc1ccc(S(=O)(=O)N2CCC(=O)N(C(COCc3cccc(C(F)(F)F)c3)Cc3ccccc3)CC2)cc1 (configuration not stated)	1	0	34	8	-5	-5	nt	nt
Cc1ccc(NC(=O)c2ccc3c(c2)OCCO3)cc1	20*	0	17	7	34	0	51*	45*
